# High-throughput results (PubChem)
# Only some compounds are listed: those with a hit (about 0.82% of all), similar ones and a draw of the others.
# RTF Ca sens act – cardiac RTF calcium sensitization; IANBD-labeled TnC RTF fluorescence at EC20 calcium; 0% EC20 calcium, 100% full calcium; AID 493008; P19429+P45379; activation, % at 7.2 µM; actives 0.24% (n = 340,000);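 active means activation above the mean over all tested compounds plus 3 SD, cut at about 30% in these data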;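 further: rise in fluorescence read as greater calcium sensitivity of cardiac thin filaments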
# Keap1 Nrf2 FP – Keap1-Nrf2 (human) interaction inhibition; Q14145; inhibition, % at 9.4 µM; actives 0.15% (n = 340,000); Keap1 Kelch-Nrf2 peptide fluorescence polarization, 1536-well; in the data active means inhibition above about 12%;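 further: human Keap1 Kelch domain with fluorescein labeled Nrf2 9mer peptide probe; 0% = neutral control wells and 100% = peptide positive control; higher means more block of Keap1 binding to Nrf2 peptide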
# Target sequence (Q14145 whole entry, looked up, the tested form may be a part): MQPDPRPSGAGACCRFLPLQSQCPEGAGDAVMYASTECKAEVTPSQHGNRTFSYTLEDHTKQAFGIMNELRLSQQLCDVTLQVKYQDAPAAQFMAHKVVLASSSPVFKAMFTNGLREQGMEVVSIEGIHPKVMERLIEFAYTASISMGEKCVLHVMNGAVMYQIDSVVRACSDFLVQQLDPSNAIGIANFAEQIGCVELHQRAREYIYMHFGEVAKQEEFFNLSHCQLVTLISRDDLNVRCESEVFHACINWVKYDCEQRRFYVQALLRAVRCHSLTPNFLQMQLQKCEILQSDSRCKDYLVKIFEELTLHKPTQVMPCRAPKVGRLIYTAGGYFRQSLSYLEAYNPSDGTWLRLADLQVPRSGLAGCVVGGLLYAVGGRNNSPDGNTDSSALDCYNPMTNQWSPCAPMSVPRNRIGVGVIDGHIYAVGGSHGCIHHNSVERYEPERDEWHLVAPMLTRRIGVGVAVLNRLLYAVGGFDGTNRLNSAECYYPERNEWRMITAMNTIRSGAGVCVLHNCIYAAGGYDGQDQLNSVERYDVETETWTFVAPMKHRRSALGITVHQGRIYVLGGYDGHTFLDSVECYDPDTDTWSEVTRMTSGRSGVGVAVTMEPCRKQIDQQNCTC
# C-LANA FP – KSHV C-LANA DNA binding inhibition; MBP-C-LANA/FAM-LBS DNA binding, fluorescence polarization; inhibition, % at 9 µM; actives 0.078% (n = 340,000); AID 504423;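 active means highest replicate inhibition at or above 60% at 9 µM, even if other replicates fall short; inactive means all replicates below 60% inhibition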;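 further: 0% = neutral control wells and 100% = 4 µM acridine orange control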
# RTF Ca sens inh – cardiac RTF calcium desensitization; P19429+P45379; IANBD-labeled cardiac RTF, Ca2+ fluorescence; inhibition, % at 7.15 µM; actives 0.12% (n = 340,000);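 active means inhibition above the mean inhibition of all tested compounds plus 3 SD, cut at about 17% in these data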;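 further: assay run at fixed EC70 calcium of 1.6 mM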
# E coli Lon inh – inhibitors of E. coli Lon protease | P0A9M0 | purified E. coli Lon protease, fluorescence polarization | inhibition, % at 7.94 µM | actives 0.42% (n = 360,000) | AID 602123; in the data active means inhibition above about 13%, passing the limit was not always enough;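 further: 0% = enzyme with probe and DMSO and 100% = no enzyme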
# E coli Lon conf – confirmation of E. coli Lon protease inhibitors. shares compounds with E coli Lon inh. purified E. coli Lon, fluorescence polarization. inhibition, % at 7.94 µM. actives 31% (n = 1,400). AID 602230; in the data active means inhibition above about 16%;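 further: 0% = enzyme with probe and DMSO and 100% = no enzyme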
# * marks the source's active call; other numbers are inactive results; nt = not tested or not shown; + = active, no number.
SMILES,RTF Ca sens act,Keap1 Nrf2 FP,C-LANA FP,RTF Ca sens inh,E coli Lon inh,E coli Lon conf
O=C1c2ccc([N+](=O)[O-])cc2C(=O)N1c1ccc(Cl)cn1,0.6,5.8,3.2,-11.4,-13.4,nt
Nc1ccc2nc(-c3ccccc3)cnc2c1,26.7,8.9,22.3,-37.4,33.9*,107.3*
COC(=O)C(Sc1ccc(Cl)cc1)C1SC(=S)N(Cc2ccccc2)C1=O (stereo unspecified),nt,nt,nt,nt,-10.5,nt
CCOc1cccc(C(=O)NC(=S)Nc2cccnc2)c1,0.8,-3.0,1.2,2.7,1.9,nt
CCOc1ccc(CNC(=O)CN2C(=O)CSc3ccc(S(=O)(=O)N4CCOCC4)cc32)cc1,nt,nt,nt,nt,7.9,nt
CC(=O)N1CCN(S(=O)(=O)c2ccc(S(=O)(=O)N3CCCC(C)C3)cc2)CC1 (stereo unspecified),-2.6,-4.9,-1.8,5.4,22.3*,-14.0
CCN1C(=O)/C(=C/C=C2/Sc3ccccc3N2CCO)SC1=S,-1.8,-8.2,-0.9,-2.8,-136.7,nt
O=S(=O)(Nc1ccc(S(=O)(=O)Nc2ncccn2)cc1)c1ccccc1,-2.1,-2.9,-2.3,-17.6,-6.6,nt
O=C(NCCc1ccc(Cl)cc1Cl)c1cccnc1,-3.8,-8.1,-0.4,0.8,1.3,nt
COc1ccccc1S(=O)(=O)N(C)C[C@@H]1OCc2cn(nn2)CCCC(=O)N([C@@H](C)CO)C[C@H]1C,nt,nt,nt,nt,-2.0,nt
C/C(=C\c1ccccc1)C(=O)Nc1ccc(S(=O)(=O)Nc2ncccn2)cc1,-6.2,3.2,-0.3,-9.5,22.3*,-17.9
COc1ccc(C(NC(=O)CNC(C)=O)C(=O)Nc2ccc3c(c2)OCCO3)cc1 (stereo unspecified),0.4,-4.5,2.7,-3.8,13.7*,-22.3
Nc1cc2c3c(cccc3c1)C(=O)N(CCN1CCCC1)C2=O,14.1,2.6,2.1,-18.6,93.7*,82.1*
O=S(=O)(NCCN1CCOCC1)c1ccc(Cl)c(Cl)c1,-2.5,-7.7,-0.4,-3.1,16.4*,-1.4
Cc1ccc(S(=O)(=O)N2CCN(c3nc(-c4cccs4)nc4ccccc34)CC2)cc1,nt,nt,nt,nt,-2.5,nt
Nc1nc(Cl)cc(Oc2ccc([N+](=O)[O-])cc2)n1,4.2,0.8,1.1,1.4,16.3*,20.2*
Cc1nc(N2CCOCC2)sc1C=O,3.9,0.0,-2.5,-12.3,20.2*,-5.9
Cc1[nH]c2ccc3c(ncn3CCC#N)c2c1C,-0.2,-2.0,-0.3,-6.1,29.3*,-11.5
CCCCC1CC2=C(C(=O)OC(C)(C)O2)C(c2ccc3ccccc3c2)O1 (stereo unspecified),nt,nt,nt,nt,10.5,nt
CCN(CC)c1ccc(C(=O)n2cnc3ccccc32)cc1,0.5,-2.1,0.3,-5.9,-7.4,nt
Nc1[nH]c(C(=O)c2ccccc2)c(-c2cccnc2)c1C(=O)NCCc1ccc(Cl)cc1Cl,nt,nt,nt,nt,+,-1.2
CCn1c(CSc2nccn2C)nc2cc(C(=O)O)ccc21,10.1,-1.8,7.3,-7.4,31.7*,-6.7
O=C(NNS(=O)(=O)c1ccc(F)cc1)c1ccc(S(=O)(=O)N2CCCCC2)cc1,5.0,-4.5,-0.4,-23.3,-2.1,nt
CCCCN1C(=O)C(CC(=O)NCc2cccc3ccccc23)CC(C(=O)N(C(C)C)C(C)C)=C1C (stereo unspecified),nt,nt,nt,nt,-3.2,nt
NNC(=O)c1ccc(COc2cccc3cccnc23)cc1,0.7,-4.7,0.8,-15.4,13.2,nt
SMILES,RTF Ca sens act,Keap1 Nrf2 FP,C-LANA FP,RTF Ca sens inh,E coli Lon inh,E coli Lon conf
CCc1ccc(OCC(=O)NC2CCCCC2)c(Br)c1,-2.6,5.0,0.7,1.1,36.0*,16.5*
Cc1cnc(C(=O)N2CCN(S(=O)(=O)c3ccc4ccccc4c3)CC2)cn1,7.8,-3.5,-2.6,-9.5,0.5,nt
CCc1cccc(NC(=O)CCCn2nc(CC)n3c(cc4occc43)c2=O)c1,4.6,-7.1,-1.5,-13.6,29.2*,-4.9
CN(CC(=O)N1CCCc2c1c(=O)oc1ccc(O)cc21)Cc1ccccc1,0.4,-5.3,0.9,-1.2,4.1,nt
COc1ccc(Oc2nc(C)cc(C)c2S(=O)(=O)c2ccc(C)cc2)cc1,8.7,-3.3,-1.6,8.3,17.7*,-3.7
O=C(N/N=C\c1c(O)ccc2ccccc12)c1ccc(O)cc1,3.3,8.3,9.8,4.4,-20.9,nt
CCCN1CCN(S(=O)(=O)c2cn(C)nc2C)CC1,9.5,4.0,7.7,-8.9,21.9*,14.2
